From PubChem BioAssay (NCI) come the findings set out here.

Compounds without any hit were thinned out: in the full panel of roughly 83,000, 20% have a hit.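 Growth was measured after 48 h exposure to one concentration of compound in 96-well plates. Values under 10 count as active.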 Active and inactive are the calls of the source.

The experiment relates to HL-60(TB) leukemia. As to the kind of experiment: NCI-60 one-dose screen, 48 h (100 = growth as untreated, 0 = no growth, -100 = all killed). Particulars: 10 µM unless noted.
With `O=C(Nc1cccc(N=Cc2c(O)ccc3ccccc23)c1)c1ccccc1`, the growth was 109% (inactive).

Regarding `COc1ccc2c(c1)CC[C@@H]1[C@@H]2CC[C@]2(C)C3C(=CC(COC(C)=O)C4C(=O)N(c5ccc(Cl)cc5)C(=O)C43)C[C@@H]12` (stereo not given in full), the growth was 88.4% (inactive). `CCN1CCN(CC(=O)Nc2nc3ccc(NCc4ccc(F)cc4)cc3s2)CC1`: the growth is 96.4% (inactive). The result for `CCOc1ccc(-c2nc3ccc(-c4nc5ccc(N6CCN(C)CC6)cc5[nH]4)cc3[nH]2)cc1OCC` reads 24.8% (inactive). The result for `NC(N)=NN=c1c(=O)c2ccccc2c1=O` reads 95.2% (inactive); that for `CC(=O)NC(CCc1ccc(Cl)c(Cl)c1)c1cccc(O)c(=O)c1` (stereo not given), -16.5% (active). For the molecule `O=C(Nc1nc(-c2ccccc2Cl)cs1)c1cc(-c2ccc(Cl)cc2)nc2ccc(Cl)cc12`, the growth is -21.9% (active).

Take `CC(=O)[C@H]1CC[C@H]2[C@@H]3CC[C@H]4CC=CC[C@]4(C)[C@H]3CC[C@]12C`: the growth was 69% (inactive). As to `CC1(C)CC(OCCCC[P+](c2ccccc2)(c2ccccc2)c2ccccc2)CC(C)(C)N1O`, the growth is -37.4% (active). On to `c1cc2c(cc1-c1cnc3nonc3n1)OCO2`, for which the growth was 0.978% (active). In the case of `CCN(CC)c1ccc(Nc2ccc(CC(=O)c3ccccc3)cc2)cc1`, the growth is 97.9% (inactive).

On to `COc1nc(OC)nc(-c2cc(C(=O)c3ccc(Br)cc3)n3cc(C)cc(C)c23)n1`, for which the growth was 99% (inactive). The result for `COc1cc(-c2cc(/C=C/C(=O)c3ccc(N)cc3)[nH]n2)cc(OC)c1OC` reads 13.2% (inactive).

`COc1ncnc2c1ncn2C/C(Br)=C(\Br)CCl`: the growth is 47.1% (inactive). For `Cc1ccc(/C=C/c2c(C(=O)/C=C/c3ccc(Cl)cc3)c(C)nc3ccccc23)cc1`, the growth was -8.89% (active).

`Cc1ccc(Nc2cc(N)nc(N)n2)cc1`: the growth is 99.6% (inactive).

Turning to `COC(=O)/C(CCC=C(C)C)=C1\[C@@H](OC(C)=O)C[C@@]2(C)[C@H]1C[C@@H](O)[C@H]1[C@@]3(C)CC[C@H](NCc4ccccc4)[C@@H](C)[C@@H]3CC[C@@]12C`, the growth was 43% (inactive).

Consider `COc1cc(C2=NN(C(C)=O)C(c3cc(OC)c(OC)c(OC)c3)C2)ccc1O` (stereo not given), for which the growth was -37.6% (active).

For `COc1ccc(C(C)=O)cc1S(N)(=O)=O`, the growth was 74.7% (inactive).

Turning to `C[n+]1cc2cc(C(N)=O)[nH]c3c(=N)c(Cl)c(N)c1c23`, the growth was 78.8% (inactive).

As to `O=c1[nH]c(-c2ccccc2)nc2sc3cc(O)ccc3c12`, the growth is -33.5% (active). `CCCCCCCCCCCCCCCC1=NCC[N+]1(CCO)CCO`: the growth was 44.9% (inactive). Regarding `O=c1c(/C=C/c2c(O)ccc3ccccc23)nnc2sc(-c3cccc([N+](=O)[O-])c3)nn12`, the growth was 11.2% (inactive). With `COc1cc2ncnc(Nc3ccc4c(cnn4C(=O)Nc4ccccc4)c3)c2cc1OC`, the growth is 83.5% (inactive).

`CN1CCN(c2nc(-c3ccncc3)nc3sc4c(c23)CCCCCC4)CC1`: the growth is 88.3% (inactive). Consider `COc1ccc(/C=C/C(=O)c2cc3c(N)c(C(=O)Nc4ccccc4)sc3nc2C)cc1`, for which the growth was 2.92% (active). In the case of `COc1ccccc1N1CCN(CC(O)COc2c(Br)c(Br)c(Br)c3c2OC(C)(C)C3)CC1` (stereo not given), the growth is 10.3% (inactive). Consider `O=C1c2c(c3c4ccccc4[nH]c3c3ccc4ccccc4c23)C(=O)N1CCN1CCOCC1`, for which the growth is 53.6% (inactive). The result for `COc1ccccc1-n1c(-c2sc(NC(C)=O)nc2C)n[nH]c1=S` reads 101% (inactive). The result for `COc1cc(NCCCN(CC(C)C)C2CCCC2)c2ncccc2c1` reads 22.5% (inactive); that for `COc1ccc(-c2nc3ncccn3c2-c2nc3ccc(Br)cc3[nH]2)cc1`, 81.3% (inactive); that for `C=CCc1cc(Cl)cc2c(OC(C)=O)c(C(C)=O)c(-c3ccccc3)nc12`, 107% (inactive).

Regarding `CCN(CC)CCCC(C)Nc1ccnc2c(OC)cccc12` (stereo not given), the growth was 52.6% (inactive). `CCCCN(Cc1ccc(C(=O)NO)cc1)C(=O)Nc1ccc(OCCCCCCCCCn2cc(CCCCC(=O)N[C@H](C(=O)N3C[C@H](O)C[C@H]3C(=O)NCc3ccc(-c4scnc4C)cc3)C(C)(C)C)nn2)cc1`: the growth is 21.6% (inactive). Take `COc1ccc(CCN2C(=O)C(C)(C)SC2=S)cc1OC`: the growth is 106% (inactive). As to `C#Cc1ccc(NC(=O)Cc2ccc(/C=C/C(=O)c3nccn3C)cc2)cc1`, the growth is 16.5% (inactive). `Cc1sc2nc(NCCc3cccs3)[nH]c(=O)c2c1C`: the growth is 102% (inactive). On to `COc1cc(NS(=O)(=O)c2ccc(-c3cnc(C4CC4)o3)cc2)ccc1F`, for which the growth is 1.92% (active). Take `CCOc1c(OC)cc2c(c1O)C(=O)N[C@@H]1[C@@H](O)[C@@H](O)[C@H](O)C[C@@H]21`: the growth is 100% (inactive). For the molecule `CC(C)(C)c1ccc(C2CC(=O)C3=C(C2)Nc2ccccc2N(C(=O)c2ccccc2Cl)C3c2ccc(F)cc2)cc1` (stereo not given), the growth is -19.8% (active).
